{"source": "PubChem BioAssay", "note": "Calls of active or inactive are those of the source. How the calls were made is not given here."}
{"target": "Pantothenate synthetase (Mycobacterium tuberculosis (strain ATCC 25618 / H37Rv)) (UniProt P9WIL5)", "sequence (P9WIL5 whole entry, looked up)": "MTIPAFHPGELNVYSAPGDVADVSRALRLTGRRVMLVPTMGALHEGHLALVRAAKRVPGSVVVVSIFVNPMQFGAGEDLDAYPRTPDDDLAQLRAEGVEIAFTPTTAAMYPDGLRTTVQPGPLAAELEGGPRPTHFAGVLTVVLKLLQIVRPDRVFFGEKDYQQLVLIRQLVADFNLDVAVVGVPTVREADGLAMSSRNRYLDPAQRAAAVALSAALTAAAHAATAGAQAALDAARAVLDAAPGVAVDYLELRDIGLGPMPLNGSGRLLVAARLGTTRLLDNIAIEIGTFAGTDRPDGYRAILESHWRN", "test": "Recombinant Mtb pantothenate synthetase (PanC) inhibitors, coupled enzyme, confirmatory (AID 375);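 further: 0% = full reaction with vehicle and 100% = no enzyme background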", "details": "coupled enzyme assay; at 10 µM, stronger effect = higher value"}
{"smiles": "CCCC(NC(=O)c1ccccc1)c1nc2ccccc2n1Cc1ccc(C(=O)OC)o1", "note": "(stereo not drawn)", "inhibition": "0% (inactive)"}
{"smiles": "CCC(=O)N1CCc2cc(Br)cc(S(=O)(=O)N3CCCCCC3)c21", "inhibition": "0% (inactive)"}
{"smiles": "CCCC1CCC(C(=O)Nn2cnc3ccccc3c2=O)CC1", "note": "(stereo not drawn)", "inhibition": "1% (inactive)"}
{"smiles": "COC(=O)c1ccc(NC(=O)Cn2nnc3ccccc32)cc1", "inhibition": "0% (inactive)"}
{"smiles": "CCNc1nc(N2CCOCC2)nc(N(c2ccccc2)c2ccccc2)n1", "inhibition": "0% (inactive)"}
{"smiles": "COc1cc(C(=O)Nc2nc(-c3cccs3)cs2)cc(OC)c1OC", "inhibition": "0% (inactive)"}
{"smiles": "CCN(CC)CCOc1cccc(C(C)C)c1", "inhibition": "4% (inactive)"}
{"smiles": "COCCN1C(=O)c2oc3c(C)cc(C)cc3c(=O)c2C1c1cccc(O)c1", "note": "(stereo not drawn)", "inhibition": "5% (inactive)"}
{"smiles": "Cc1c(C(=O)OCc2ccccc2)[nH]c2c1C(=O)CC(c1ccco1)C2", "note": "(stereo not drawn)", "inhibition": "1% (inactive)"}
{"smiles": "c1ccc(-c2cc(-c3nc(-c4ccccn4)no3)c3ccccc3n2)cc1", "inhibition": "0% (inactive)"}
{"smiles": "CC(C)c1cc(C(=O)NCc2ccco2)no1", "inhibition": "0% (inactive)"}
{"smiles": "COc1ccc(Cl)cc1Nc1nc(C)cc(=O)[nH]1", "inhibition": "3% (inactive)"}
{"smiles": "CCc1cccc(NC(=O)Cn2cc3c(n2)CCCC3)c1", "inhibition": "0% (inactive)"}
{"smiles": "CCOC(=O)Cn1c(=O)c(-c2ccccc2N)nc2ccccc21", "inhibition": "3% (inactive)"}
{"smiles": "CS(=O)(=O)Nc1ccc(S(=O)(=O)Nc2nccs2)cc1", "inhibition": "0% (inactive)"}
{"smiles": "COc1ccc(C)cc1NC(=O)C1CCN(S(=O)(=O)c2cccc3cccnc23)CC1", "inhibition": "19% (inactive)"}
{"smiles": "Nc1nc(-n2cnnc2)nn1-c1ccccc1", "inhibition": "0% (inactive)"}
{"smiles": "Cc1cc(C)cc(NC(=O)N2CCC(c3nc4ccccc4o3)CC2)c1", "inhibition": "7% (inactive)"}
{"smiles": "Nc1nc(-c2ccc(Br)s2)c(Br)s1", "inhibition": "2% (inactive)"}
{"smiles": "Cc1ccc(S(=O)(=O)C2(C(=O)Nc3cccnc3)CC2)cc1", "inhibition": "1% (inactive)"}
{"smiles": "CC(=O)Nc1ccc(S(=O)(=O)N2CCN(Cc3ccncc3)CC2)cc1", "inhibition": "8% (inactive)"}
{"smiles": "CCn1cc(SCC(=O)NCC2CCCO2)c2ccccc21", "note": "(stereo not drawn)", "inhibition": "0% (inactive)"}
{"smiles": "Cc1ccccc1CS(=O)(=O)CCC(=O)N1CCN(c2ccc(N3CCOCC3)nn2)CC1", "inhibition": "9% (inactive)"}
